mHTT-CaM PPI inh = disrupts binding of mutant huntingtin to calmodulin; P42858; AlphaScreen His-mHTT/GST-CaM binding, luminescence; inhibition, % at 15 µM; 190,000 tested, 3.6% active; AID 1671202;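 further: 0% = both proteins with DMSO and 100% = one protein alone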
Pf apPOL block = Pf-apPOL DNA polymerase inhibition; Recombinant Pf-apPOL, molecular beacon fluorescence, 1.5 h; inhibition, % at 10 µM; 210,000 tested, 0.25% active; AID 1794808
* = called active by the depositor; ! = not confirmed by another sample. An excerpt weighted towards active compounds, which were near 3.5% of everything screened. No stated cut-off is given here; in the data, active means inhibition above about 50%; inactive means the rest.

Results for CCN(CC)C(=O)c1ccc2c(c1)C1C=CCC1C(c1ccc([N+](=O)[O-])cc1)N2 (stereo unspecified) ?
mHTT-CaM PPI inh: 70*; Pf apPOL block: -2

Results for Nc1cc2nc3ccccc3nc2cc1N ?
mHTT-CaM PPI inh: 19

Results for COc1ccc(-n2c(/C=C/c3ccc(O)c(OC)c3)nc3ccccc3c2=O)cc1 ?
mHTT-CaM PPI inh: 10; Pf apPOL block: -4

What do the screens show for `COc1cccc(CN2CCN(C)CC2)c1OC`?
mHTT-CaM PPI inh: -4; Pf apPOL block: -4

Results for CC(C)N1CCN(Cc2ccncc2)CC1 ?
mHTT-CaM PPI inh: 2; Pf apPOL block: -5

What do the screens show for `O=P(Nc1ccccc1I)(Oc1ccccc1)Oc1ccccc1`?
mHTT-CaM PPI inh: -25; Pf apPOL block: -2

Results for CN(C)c1ccc(CN2CCN(c3ccccc3Cl)CC2)cc1 ?
mHTT-CaM PPI inh: 53*; Pf apPOL block: -8

Results for CN(C)CCC(=O)c1ccc(Cl)c(Cl)c1 ?
mHTT-CaM PPI inh: 100*; Pf apPOL block: -2

Results for CCCC(=O)N1CCC2(C1)C(=O)Nc1ccc(OC)cc12 (stereo unspecified) ?
mHTT-CaM PPI inh: 0; Pf apPOL block: -4

How did COc1cc2c(cc1OC)-c1c(OC)c(OC)c([N+](=O)[O-])c3c1C(C2)N(C)CC3 (stereo unspecified) do in these assays?
mHTT-CaM PPI inh: 57*

What do the screens show for `CC(C)N1C(=O)CCC1C(=O)N1CCC2(CC1)OCCO2` (stereo unspecified)?
mHTT-CaM PPI inh: -4; Pf apPOL block: -16

What do the screens show for `O=C1NC(=S)NC(=O)C1=Cc1c(Cl)cccc1Cl`?
Pf apPOL block: 32

What do the screens show for `O=C(NC(NCc1ccccc1)C(Cl)Cl)c1ccccc1` (stereo unspecified)?
mHTT-CaM PPI inh: -7; Pf apPOL block: -5

What do the screens show for `CC12CCC3C(CCC4CC(O)CCC43C)C1CC(=Cc1ccccc1Cl)C2=O` (stereo unspecified)?
mHTT-CaM PPI inh: 17; Pf apPOL block: -8

Results for Cc1cccc(N2CCN(Cc3ccccc3)CC2)c1C ?
mHTT-CaM PPI inh: -15; Pf apPOL block: -6

Results for COc1ccc(OC)c(NC(=O)c2nc(C)n(C3CCN(C)CC3)c2C)c1 ?
mHTT-CaM PPI inh: 27; Pf apPOL block: -5

What do the screens show for `Cc1ccccc1-n1c(/C=C2\C(=O)N(C)c3ccccc32)nc2ccccc2c1=O`?
mHTT-CaM PPI inh: 65*; Pf apPOL block: -1

Results for COC(=O)c1ccc(CCl)s1 ?
mHTT-CaM PPI inh: 100*

Results for O=C(CN1C(=O)CN=C(c2ccccc2)c2cc(Cl)ccc21)Nc1ccccc1C(F)(F)F ?
mHTT-CaM PPI inh: 26; Pf apPOL block: -6

Results for COc1ccc(Cl)cc1NC(=O)C1c2cc(OC)c(OC)cc2C(=O)N2CCCCC12 (stereo unspecified) ?
mHTT-CaM PPI inh: 79*; Pf apPOL block: -4

Results for O=[N+]([O-])c1ccc(N2CCCCC2)c2nonc12 ?
Pf apPOL block: -122

Results for Ic1ccc2c(c1)C1C=CCC1C(c1cccnc1)N2 (stereo unspecified) ?
mHTT-CaM PPI inh: 97*; Pf apPOL block: -3

How did COc1cc(/C=C(\C)[N+](=O)[O-])cc(Br)c1O do in these assays?
mHTT-CaM PPI inh: 23; Pf apPOL block: -1

What do the screens show for `Fc1ccc(CN2CCN(Cc3ccc4c(c3)OCO4)CC2)cc1`?
mHTT-CaM PPI inh: 3; Pf apPOL block: -3

How did CCC12CN3CC(CC)(CN(C1)C3c1ccccn1)C2O (stereo unspecified) do in these assays?
mHTT-CaM PPI inh: 100*; Pf apPOL block: -14

What do the screens show for `COc1ccc(CN2CCN(c3cccc(Cl)c3)CC2)c(OC)c1`?
mHTT-CaM PPI inh: 5; Pf apPOL block: -10

How did Cc1nccc2c1[nH]c1ccccc12 do in these assays?
Pf apPOL block: 11

How did S=C(SSC(=S)N1CCCCC1)N1CCCCC1 do in these assays?
mHTT-CaM PPI inh: 51*

Results for COc1cccc(CN2CCN(c3ccc(Cl)cc3)CC2)c1OC ?
mHTT-CaM PPI inh: 2; Pf apPOL block: -12

Results for CC1CC(NC(=O)C2C3CCC(O3)C2C(=O)O)CC(C)(C)C1 (stereo unspecified) ?
mHTT-CaM PPI inh: -4; Pf apPOL block: 10

What do the screens show for `O=C(Cc1ccsc1)N1CCCN(C2CCN(Cc3ccc(F)cc3)C2=O)CC1` (stereo unspecified)?
mHTT-CaM PPI inh: 39; Pf apPOL block: 1

Results for COc1ccc(OC)c(-n2c(O)c(C=C3C=Nc4ccccc43)c(=O)[nH]c2=O)c1 ?
mHTT-CaM PPI inh: 34; Pf apPOL block: -2

Results for N#Cc1ccc(N2CCN(C(=O)COc3ccc4[nH]cc(CCN)c4c3)CC2)cc1 ?
Pf apPOL block: 15

How did CC1=Nc2cc(C(=O)N3CCC4(CC3)OCCO4)ccc2Sc2ccc(Cl)cc21 do in these assays?
mHTT-CaM PPI inh: 49; Pf apPOL block: -16

Results for COc1ccc(C2(CN)CCOCC2)cc1OC ?
mHTT-CaM PPI inh: -2; Pf apPOL block: -7

What do the screens show for `O=[N+]([O-])c1c(Br)c([N+](=O)[O-])c2n[nH]nc2c1Br`?
mHTT-CaM PPI inh: 88*; Pf apPOL block: -4

Results for COc1ccc(CN2CCN(c3cccc(Cl)c3)CC2)cc1O ?
mHTT-CaM PPI inh: 12; Pf apPOL block: -5

How did COc1ccc(N2CCN(Cc3ccc(N(C)C)cc3)CC2)cc1 do in these assays?
mHTT-CaM PPI inh: 22; Pf apPOL block: -3

What do the screens show for `CN(Cc1ccccc1)C(=C(Cl)Cl)/C(=C1\NCCN1Cc1ccc(Cl)nc1)[N+](=O)[O-]`?
mHTT-CaM PPI inh: 65*; Pf apPOL block: -5

Results for COc1ccc(NC(=S)N2CC3CC(C2)c2cccc(=O)n2C3)cc1 (stereo unspecified) ?
mHTT-CaM PPI inh: 2; Pf apPOL block: -9

What do the screens show for `CC12CN3CC(C)(CN(C1)C3c1cccs1)C2=O` (stereo unspecified)?
mHTT-CaM PPI inh: -4; Pf apPOL block: -1

What do the screens show for `Cc1cccc(NC(=O)CN2C(=O)CN=C(c3ccccc3)c3cc(Cl)ccc32)c1C`?
mHTT-CaM PPI inh: 54*; Pf apPOL block: -20

Results for Cc1cccc(CN2CCN(c3ccccc3Cl)CC2)c1 ?
mHTT-CaM PPI inh: -13; Pf apPOL block: -5

What do the screens show for `CCN(CC)C(=O)c1ccc2c(c1)C1C=CCC1C(C(=O)O)N2` (stereo unspecified)?
mHTT-CaM PPI inh: 76*; Pf apPOL block: 2

What do the screens show for `COc1ccc(N2CCN(Cc3ccc(Cl)c(Cl)c3)CC2)cc1`?
mHTT-CaM PPI inh: 65*; Pf apPOL block: -5

How did COc1ccc(N2CCN(Cc3cccc(Cl)c3Cl)CC2)cc1 do in these assays?
mHTT-CaM PPI inh: 56*; Pf apPOL block: 5

Results for CCN1C(=O)NC(=O)/C(=C/c2cn(CC(=O)NCCOC)c3ccccc23)C1=O ?
mHTT-CaM PPI inh: 5; Pf apPOL block: -6

Results for COc1cc(C=C2C(=O)NC(=O)NC2=O)ccc1OCC(=O)O ?
mHTT-CaM PPI inh: 4; Pf apPOL block: -1

How did O=[N+]([O-])c1cc2c(cc1CNCCc1c[nH]c3ccccc13)OCO2 do in these assays?
mHTT-CaM PPI inh: 68*; Pf apPOL block: -2

Results for O=C(O)C1Cc2cc(C(F)(F)F)ccc2N2CCCCC12 (stereo unspecified) ?
mHTT-CaM PPI inh: 50*; Pf apPOL block: 3

Results for CCOc1ccc(C=C2CC3C4CCC5CCCCC5(C)C4CCC3(C)C2O)cc1 (stereo unspecified) ?
mHTT-CaM PPI inh: 3; Pf apPOL block: 0

Results for COc1ccc(NC(=O)c2nc(C)n(C3CCN(C)CC3)c2C)c(OC)c1 ?
mHTT-CaM PPI inh: 21; Pf apPOL block: 59*

How did CC(c1c(O)c2ccccc2oc1=O)c1c(O)c2ccccc2oc1=O do in these assays?
mHTT-CaM PPI inh: 5; Pf apPOL block: 1

Results for CN1CCc2[nH]c(=S)c(C#N)cc2C1 ?
mHTT-CaM PPI inh: 23

How did CN1CCCN(Cc2c[nH]c3ccccc23)CC1 do in these assays?
mHTT-CaM PPI inh: -4; Pf apPOL block: -4

Source: PubChem BioAssay
